The list is not random: actives were taken first. Their share in the collection is about 3.2%.
Rv3671c protease: Rv3671c (M. tuberculosis) protease inhibition; actives 0.048% (n = 320,000); AID 2606; inhibition, % at 5.96 µM; in the data active = inhibition above about 38%;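 note: extracellular domain of Rv3671c used as enzyme; 0% = enzyme with DMSO and 100% = no enzyme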
GDH-TPI counter-1: counter-screen for M. tuberculosis FBA inhibitors: GDH-TPI coupled enzymes; GDH-TPI coupled enzyme counterscreen, NADH absorbance; inhibition, % at 4.8 µM; actives 1.2% (n = 360,000); AID 588335; in the data active = inhibition above about 30%;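 note: 0% = DMSO wells and 100% = wells lacking the enzyme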
SSB-PriA inh: inhibitors of Klebsiella pneumoniae PriA binding to SSB C-terminal tail | AlphaScreen SSBct-PriA binding, biotinylated peptide | inhibition, % at 33 µM | actives 0.6% (n = 430,000); in the data active = inhibition mostly above about 37%, no sharp cut-off; inactive = mostly below about 20%;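 note: plate controls were negative control peptide for no effect and reference peptide for full effect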
FBA Mtb inh: inhibitors of M. tuberculosis fructose-bisphosphate aldolase | P9WQA3 | purified M. tuberculosis FBA, fluorescence read-out | inhibition, % at 1 µM | actives 2.3% (n = 360,000);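 note: 0% = vehicle and 100% = reference inhibitor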
Target sequence (P9WQA3 whole entry, looked up): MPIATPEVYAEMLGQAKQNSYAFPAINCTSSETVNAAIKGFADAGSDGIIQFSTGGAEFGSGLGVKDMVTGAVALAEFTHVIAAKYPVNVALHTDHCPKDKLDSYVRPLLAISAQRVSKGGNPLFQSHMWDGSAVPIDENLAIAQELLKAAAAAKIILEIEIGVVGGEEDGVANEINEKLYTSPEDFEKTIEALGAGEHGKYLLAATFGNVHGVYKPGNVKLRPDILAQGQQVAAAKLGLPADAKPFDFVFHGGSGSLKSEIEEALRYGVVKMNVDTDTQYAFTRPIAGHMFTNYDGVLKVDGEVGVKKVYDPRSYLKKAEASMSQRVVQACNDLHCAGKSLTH
UGM FP inh: blocks M. tuberculosis UGM enzyme | purified UGM, fluorescence polarization probe displacement | inhibition, % at 10 µM | actives 0.06% (n = 320,000) | AID 504406; in the data active = inhibition above about 10%, passing the limit was not always enough; inconclusive = no clear call, values can overlap the other calls
Mtb betalactam: beta-lactam sensitization of Mtb H37Rv; M. tuberculosis H37Rv growth with meropenem, percent inhibition; inhibition, % at 25 µM; actives 0.27% (n = 330,000); AID 434955; call rule not given here;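 note: growth measured after seven days incubation then overnight dye step; 0% = bacteria only wells and 100% = bacteria with antibiotic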
Mtb FBA inh conf: confirmation of M. tuberculosis fructose-bisphosphate aldolase inhibitors; shares compounds with FBA Mtb inh; purified M. tuberculosis FBA, fluorescence read-out; inhibition, % at 1 µM; actives 78% (n = 5,600); AID 651616;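 note: 0% = vehicle wells and 100% = reference inhibitor wells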
GDH-TPI counter-2: inhibits GDH-TPI coupling enzymes, flagging Mtb FBA hits; actives 81% (n = 5,600); shares compounds with FBA Mtb inh; inhibition, % at 1 µM; GDH-TPI coupled enzyme counterscreen, fluorescence; in the data active = inhibition above about 10%
Starred values were filed as active, the others as inactive; ? = inconclusive; . = no result shown; + = active, no number. Cut-off read from the data, not from the text of the source, unless noted: active = inhibition above about 27%; inactive = the rest.

SMILES	Rv3671c protease	GDH-TPI counter-1	SSB-PriA inh	FBA Mtb inh	UGM FP inh	Mtb betalactam	Mtb FBA inh conf	GDH-TPI counter-2
Cc1cc(N)nc(Nc2ccc(F)c(Cl)c2)n1	.	.	-9	.	.	.	.	.
CCCOc1ccc(-c2nc3c(c(=O)[nH]c(=O)n3Cc3ccccc3)n2CCO)cc1OCC	-11	-1	10	38*	0	-1	0	-4
CC(C)(C)C(=O)Nc1ccc(C(=O)NN=Cc2ccccc2OC(=O)c2ccc(Cl)cc2)cc1	.	.	5	.	.	.	.	.
Cc1ccccc1CNC(=O)c1ccccc1N	0	5	1	78*	.	2	+	191*
CCc1cc2c(-c3ccccc3)cc(=O)oc2cc1OC(C)C(=O)NCC1CCC(C(=O)O)CC1 (stereo not drawn)	-4	15	-3	2	0	-4	.	.
C=CCn1c(=N)c(C#N)cc2c(=O)n3ccccc3nc21	-3	2	-9	51*	-2	-6	128*	111*
COc1ccc2oc(C(=O)OCC(=O)N3C(C)CCCC3C)c(C)c2c1 (stereo not drawn)	-1	-3	4	40*	2	?	41*	45*
CCCS(=O)(=O)N1CCc2ccc(NC(=O)c3cccs3)cc2C1	.	.	-10	.	.	.	.	.
CCS(=O)(=O)Nc1cccc(C2=NN(S(=O)(=O)c3ccc(Cl)cc3)C(c3ccc(OC)cc3)C2)c1 (stereo not drawn)	.	.	2	.	.	.	.	.
Cc1cc(C)c(NC(=O)CNC(=O)c2cc(C3CC3)nc3c2cnn3C(C)C)c(C)c1	.	8	.	35*	.	.	121*	92*
Cc1ccc(-c2ccc(C(=O)NCc3ccccc3)o2)c2ccccc12	-17	11	9	61*	2	7	120*	74*
O=C(NCCNC(=O)c1ccc(F)cc1F)c1ccc(NC(=O)c2ccc(F)cc2)cc1	.	.	-5	.	.	.	.	.
COc1ccc2[nH]c3c(c2c1)CCCC3=NN	.	.	-10	.	.	.	.	.
CCOC(=O)N1CCN(CC(=O)Nc2c(C(=O)OC)[nH]c3ccc(Cl)cc23)CC1	-3	5	7	17	-1	-2	.	.
COc1ccc(-c2cc3ccccc3oc2=O)cc1	-8	13	-15	60*	2	4	+	+
Cc1ccccc1C=Nn1c(COc2ccccc2)n[nH]c1=S	.	.	-13	.	.	.	.	.
COC(=O)c1ccccc1Nc1ccccc1	-2	11	-75	-2	3	0	.	.
CCc1ccc2[nH]c(=O)c(C(c3nnnn3CC3CCCO3)N3CCCc4ccccc43)cc2c1 (stereo not drawn)	3	2	4	1	-2	5	.	.
O=c1oc2c(O)cccc2cc1-c1nc2ccccc2[nH]1	.	5	-10	55*	-4	11	142*	103*
COc1cc(OC)cc(C(=O)NCCOc2ccc(-c3cccs3)nn2)c1	.	.	-4	.	.	.	.	.
Nc1ccc(S(=O)(=O)NC(=O)c2cc[n+]([O-])cc2)cc1	.	.	-2	.	.	.	.	.
CC(=NNc1ncnc2sc(C)c(C)c12)c1ccccn1	.	.	14	.	.	.	.	.
Cc1nc2c(c(=O)c3ccccc3n2C)c(=O)n1C1CCCCCC1	2	16	-17	37*	0	-2	45*	46*
ON=Cc1cn(-c2ccccc2)nc1-c1ccc2c(c1)OCCO2	.	.	-4	.	.	.	.	.
O=C(NC1CCS(=O)(=O)C1)c1ccc(-c2ccc(Br)cc2)o1 (stereo not drawn)	11	2	-5	42*	0	8	25	17*
SMILES	Rv3671c protease	GDH-TPI counter-1	SSB-PriA inh	FBA Mtb inh	UGM FP inh	Mtb betalactam	Mtb FBA inh conf	GDH-TPI counter-2
Oc1ccc(-c2ccccc2)cc1CN1CCCCCC1	-2	-5	9	-2	0	2	.	.
O=C(N1CCC(CSC2=NCCS2)CC1)C1(c2cccs2)CCCC1	.	.	7	.	.	.	.	.
CCOc1ccc2oc(C(=O)OC(C(=O)NC(N)=O)C(C)C)c(C)c2c1 (stereo not drawn)	16	12	-5	40*	1	4	+	+
COc1ccc(N2CCN(c3oc(-c4ccccc4OC)nc3C#N)CC2)cc1	0	3	27	6	-2	47	.	.
CCN(C(=O)c1cc2c(=O)n3ccccc3nc2s1)C1CCCCC1	4	7	-10	72*	2	0	56*	32*
CC1CCN(C(=O)c2cc3c(=O)n4ccccc4nc3s2)CC1	2	15	-8	87*	2	-5	132*	100*
CC(=O)N1CCN(C2=NC(=O)/C(=C\c3ccc(C(C)C)cc3)S2)CC1	.	.	-3	.	.	.	.	.
Cc1cc(C(=O)N2C3CCC2CC(S(=O)(=O)c2ccccc2)C3)c(C)o1 (stereo not drawn)	.	.	-2	.	.	.	.	.
CCCn1c(-c2cc(OC)c(OC)c(OC)c2)nc2c1c(=O)[nH]c(=O)n2Cc1ccccc1	-6	-4	-7	41*	1	3	12	9
[O-]C(=C(C(=S)Nc1ccccc1F)[n+]1ccccc1)c1ccc(OC(F)F)cc1	.	.	-1	.	.	.	.	.
CCCc1cc(=O)oc2cc(C)cc(OC(C)C(=O)NCc3ccccn3)c12 (stereo not drawn)	2	13	-15	65*	-2	4	+	+
CC(=NNC(=O)c1nnn(-c2nonc2N)c1CSc1ccccc1)c1cccnc1	.	.	3	.	.	.	.	.
COc1ccc2[nH]c3c(NCCN(C(C)C)C(C)C)ncnc3c2c1	4	2	9	54*	-1	-2	+	184*
COc1c2ccc(C(=O)N3CCC(S(=O)(=O)CC(C)C)CC3)cc2nn1C	.	.	-2	.	.	.	.	.
COc1ccc(-c2cc(=O)oc3cc(O)ccc23)cc1	3	15	3	23	-4	-3	.	.
CN(C)c1nc(-c2ccccc2)c2cnn(Cc3ccccc3)c2n1	-13	2	-47	44*	0	7	121*	112*
OCCNc1c2ccccc2nc2ccccc12	-1	-4	-4	60*	1	2	62*	34*
Cn1c(=O)n(C)c2cc(S(=O)(=O)Nc3ccccc3C(=O)O)ccc21	-5	11	1	29*	0	1	+	+
COC(=O)c1ccc(NC(=O)Cc2cc(-c3ccc(C)cc3)on2)cc1	.	.	4	.	.	.	.	.
